# Data: the supplement of paper PMC9135407
# Among all 5,800 compounds or so, about 620 (11%) showed activity. The sample holds actives, similar compounds and a random draw of the others, so the mix is not that of the screen. Unmarked numbers belong to inactive results.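 Rule for the calls: active = score above a cut-off or among the top three wells of a plate; in these data no inactive exceeds 0.85.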
# Test system: primary human hepatic stellate cells (donor 1)
# Assay: scaled lipid accumulation score (0 = DMSO-like, 1 = nortriptyline-like); higher = stronger HSC inactivation (lipid re-accumulation), active = hit call of the paper
# Conditions: 48 h
# [1] = library stock concentration: 10 mM
# [2] = library stock concentration: 3.33 mM
# [3] = library stock concentration: 1 mM
# [4] = library stock concentration: 400 uM
# [5] = library stock concentration: 2 mM
smiles,measurement,setting,value
Cc1cc(CS(=O)(=O)c2ccccc2)cc(OCc2ccc(CN3CCC[C@@H]3CO)cc2)c1 [listing 1 of 2 here],scaled lipid accumulation score,[1],1.03 (active)
Cc1cc(CS(=O)(=O)c2ccccc2)cc(OCc2ccc(CN3CCC[C@@H]3CO)cc2)c1 [listing 2 of 2 here],scaled lipid accumulation score,[2],≤ -0.009
CCCCC[C@H](O)/C=C/[C@@H]1[C@@H](CCCCCCC(=O)O)[C@H](O)C[C@H]1O [Prostaglandin F1.beta.],scaled lipid accumulation score,[3],≤ 0
COc1ccc2c3n(c(=NC(=O)c4cccnc4)nc2c1OC)CCN3,scaled lipid accumulation score,[4],≤ -0.005
same,scaled lipid accumulation score,[5],≤ -0.005
same,scaled lipid accumulation score,[1],≤ -0.005
CCCCC[C@H](O)/C=C/[C@H]1CC[C@@H](O)[C@@H]1C/C=C\CCCC(=O)O [11-deoxy Prostaglandin F2.beta.],scaled lipid accumulation score,[3],≤ 0
CCCCCCCCCCC1=C(C)C(=O)C(OC)=C(OC)C1=O [Decylubiquinone],scaled lipid accumulation score,library stock concentration: 15.5 mM,≤ -0.021
CCC1(C)OC(=O)N(C)C1=O (stereo not drawn),scaled lipid accumulation score,[1],≤ 0
CCN1CCN(Cc2ccc(Nc3ncc(F)c(-c4cc(F)c5nc(C)n(C(C)C)c5c4)n3)nc2)CC1 [Abemaciclib] [listing 1 of 2 here],scaled lipid accumulation score,[5],0.882 (active)
CCN1CCN(Cc2ccc(Nc3ncc(F)c(-c4cc(F)c5nc(C)n(C(C)C)c5c4)n3)nc2)CC1.CS(=O)(=O)O,scaled lipid accumulation score,[2],0.963 (active)
same,scaled lipid accumulation score,[1],0.943 (active)
CCN1CCN(Cc2ccc(Nc3ncc(F)c(-c4cc(F)c5nc(C)n(C(C)C)c5c4)n3)nc2)CC1 [Abemaciclib] [listing 2 of 2 here],scaled lipid accumulation score,library stock concentration: 80 uM,0.332
same,scaled lipid accumulation score,[4],0.55
same,scaled lipid accumulation score,[1],0.691
CC(=O)N[C@@H](CSC/C=C(\C)CCC=C(C)C)C(=O)O [N-Acetyl-S-geranyl-L-cysteine],scaled lipid accumulation score,[3],≤ -0.021
CCC(=O)O[C@H]1CC[C@H]2[C@@H]3CCc4cc(O)ccc4[C@H]3CC[C@]12C [Estradiol propionate],scaled lipid accumulation score,library stock concentration: 6.1 mM,0.254
same,scaled lipid accumulation score,[1],0.443
O=C1OC2(c3ccc(O)cc3Oc3cc(OS(=O)(=O)c4c(F)c(F)c(F)c(F)c4F)ccc32)c2ccccc21 (stereo not drawn) [Pentafluorobenzenesulfonyl fluorescein],scaled lipid accumulation score,[3],≤ 0
CO[C@H]1C[C@@H]2CC[C@@H](C)[C@@](O)(O2)C(=O)C(=O)N2CCCC[C@H]2C(=O)O[C@H]([C@H](C)C[C@@H]2CC[C@@H](OC(=O)C(C)(CO)CO)[C@H](OC)C2)CC(=O)[C@H](C)/C=C(\C)[C@@H](O)[C@@H](OC)C(=O)[C@H](C)C[C@H](C)/C=C/C=C/C=C/1C,scaled lipid accumulation score,[2],0.032
same,scaled lipid accumulation score,[1],0.094
CN1CCN(C2CCN(C(=O)Nc3cc(Oc4ccc(NC(=O)C5(C(=O)Nc6ccc(F)cc6)CC5)c(F)c4)ccn3)CC2)CC1 [Golvatinib (E7050)] [listing 1 of 2 here],scaled lipid accumulation score,[1],0.429
CN1CCN(C2CCN(C(=O)Nc3cc(Oc4ccc(NC(=O)C5(C(=O)Nc6ccc(F)cc6)CC5)c(F)c4)ccn3)CC2)CC1 [Golvatinib (E7050)] [listing 2 of 2 here],scaled lipid accumulation score,[2],0.979 (active)
